High-throughput results (PubChem BioAssay)
CF NFkB block – inhibitors of PAF-induced NF-kB signaling, primary screen, cell-based, GFP fluorescence, uHTS; KKLEB NF-kB-GFP reporter, GFP fluorescence overnight; inhibition, % at 5 µM; 0.86% of 360,000 active; AID 588850, 2011;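 active = at least 50% inhibition at 5 µM, scaled per plate between neutral and stimulator controls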;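 note: PAF is a Pseudomonas aeruginosa culture filtrate used as stimulus; plate controls were PAF-stimulated DMSO wells for no effect and unstimulated DMSO wells for full effect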
TROY NFkB inh – inhibitors of TROY-driven NF-kB signaling, primary screen, Q293 LMP1-TROYcd cells, NF-kB luciferase, uHTS. 0.98% of 360,000 active. Q293 LMP1-TROYcd NF-kB luciferase reporter, 4 h. AID 1347056, 2019. inhibition, % at 10 µM;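 active = compounds whose plate-normalised and pattern-corrected inhibition of the luciferase reporter signal at the single screening dose is 50% or more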
KKLEB tox – cytotoxicity in KKLEB CF airway cells, primary screen, cytotoxicity control for CF NF-kB inhibitor project, cell-based, uHTS, fluorescence assay plates; KKLEB CF airway cells viability, ATPlite luminescence, overnight; stronger effect = lower value; cells stimulated with P. aeruginosa culture filtrate; activity change (cytotoxicity), % at 5 µM; 0.36% of 360,000 active; AID 602141, 2011;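 active = corrected activity change at or below -50% at 5 µM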
HIF-2a inh – HIF-2a reporter inhibitors, primary screen, luminescence, 786-0 RCC cells; AID 624352, 2012; 786-0 RCC cells HIF-2a reporter, luciferase luminescence, overnight; 0.72% of 360,000 active; inhibition, % at 18.8 µM;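 active = inhibition of the luminescence signal of 40% or more relative to plate controls, in a single-dose primary screen at 18.75 µM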
Peg3 promoter – Peg3 promoter-driven luciferase inhibitors, primary screen, cell-based, HeLa, luciferase luminescence | HeLa PEG-Prom luciferase reporter, overnight | inhibition, % at 20 µM | 1.7% of 360,000 active;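 active = inhibition of at least 50% at 20 µM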
TWEAK Fn14 block – inhibitors of TWEAK-Fn14 signaling, primary screen, luciferase reporter cells, uHTS | TWEAK-stimulated Fn14 reporter cells, luciferase luminescence, 8 h | 2% of 360,000 active | inhibition, % at 10 µM | AID 1159606, 2016; in the data active = inhibition above about 50%
The depositor's hits bear a star; x = not tested or not shown. This is a sample that favours compounds with a hit; in the whole collection about 4% have one here.

SMILES	CF NFkB block	TROY NFkB inh	KKLEB tox	HIF-2a inh	Peg3 promoter	TWEAK Fn14 block
CCc1ccc(N(CC(=O)NC(C)C)C(=O)CCC(=O)Nc2nccs2)cc1	5.7	-0.5	-8.9	16.8	11.7	-4.3
Fc1ccc2cnc(CCO[C@H]3CCCCO3)cc2c1	-14.6	8.6	7.4	-71.0	-122.6	66.8*
Cc1ccc(-c2cc(-c3ccccc3)c(C#N)c(Br)n2)cc1	3.7	-34.0	-4.9	11.4	6.2	-18.1
CC(C)CNC(=O)C1(C)CCN1C(=O)c1ccc(C(C)(C)C)cc1 (centres undefined)	12.4	10.6	-17.5	10.6	4.4	9.2
Cc1ccnc(NS(=O)(=O)c2ccc(NC(=O)c3snnc3C)cc2)n1	3.3	-3.5	-2.0	11.6	20.3	-19.2
O=C(CN1CCCCC1)NC(=O)NC1CCCC1	4.0	-7.8	7.5	-21.9	-24.1	-18.2
Cc1cc(OCC(O)CNC(C)c2ccccc2)ccc1C(C)C (centres undefined)	5.8	-19.2	5.5	8.7	106.8*	0.0
Cc1c[n+](CC(=O)c2ccccc2)cs1	-19.5	4.5	4.1	3.6	-5.1	90.0*
CCCOc1ccc(/C=N/Nc2cccc([N+](=O)[O-])c2)c(O)c1	-3.1	-58.4	-7.9	-265.2	-283.4	-9.5
Cc1ccc(N(C(=O)c2snc(C(N)=O)c2N)C(C(=O)NC2CCCC2)c2ccncc2)cc1 (centres undefined)	6.1	-43.3	-9.5	-119.4	-31.6	-31.8
CC(C)(C)OC(=O)N1CCC(NC(=O)c2nc[nH]c2C(=O)NCC(=O)OCc2ccccc2)CC1	16.4	13.3	-2.0	3.0	55.4*	15.5
COc1cc(OC)c2c(-c3ccccc3)cc(=O)oc2c1C(CCN1CCCCC1)c1ccc2c(c1)OCO2 (centres undefined)	22.4	2.9	-32.1	0.9	101.9*	-5.9
C[C@@H]1CN([C@H](C)CO)C(=O)c2cc(Br)cnc2O[C@@H]1CN(C)C(=O)NC1CCCC1	5.0	-16.1	4.5	0.0	-8.8	1.5
O=C(Cc1ccccc1)NCC1CCCO1 (centres undefined)	9.8	-22.0	-5.6	7.7	2.0	5.1
Cc1ccnc(NC(=O)Nc2cccc(F)c2)c1	-8.3	-19.0	13.1	-74.0	-118.2	65.9*
CCC(CC)C(=O)Oc1c(C(=O)N(C)C)cccc1-c1ccccc1	12.9	-8.0	-20.2	10.3	7.7	-6.7
Cc1cc(-c2ccccc2)nc2cc(C(=O)N(Cc3ccccc3)Cc3ccccc3)nn12	31.9	x	-15.1	15.3	58.1*	3.6
COc1ccc2nc(SCCOC(=O)Nc3ccc(Cl)cc3)nc(C)c2c1	-6.5	34.6	-6.9	11.1	13.6	50.6*
CC(C)(C)c1ccc(/C=N/N2C(=O)CSC2=S)cc1	-8.7	37.7	-1.6	57.0*	17.0	68.5*
O=C(OCc1ccccc1)N1CCC2CC1c1cc(NCCc3ccccc3)ccc12 (centres undefined)	7.2	-45.4	-3.6	-138.2	-67.4	0.6
COc1cccc(-n2c(N)c(C(=O)Nc3c(C)n(C)n(-c4ccccc4)c3=O)c3nc4ccccc4nc32)c1	18.6	-18.4	-27.0	7.6	59.6*	35.7
COc1cc(C(=O)OC2CCOC2=O)cc(Cl)c1OC (centres undefined)	9.7	9.4	0.5	-1.8	0.6	-25.4
Cc1ccc(C(=O)CSc2nnc3ccccn23)c(C)c1	4.7	21.0	15.1	-88.5	-108.4	64.0*
CSc1ccc(/C=C(/NC(=O)c2ccccc2)C(=O)NCCN2CCOCC2)cc1	-6.1	-11.4	1.7	10.6	16.9	-18.8
O=C(c1cnn2c1NC(c1ccco1)CC2C(F)(F)F)N1CCN(c2cccc(Cl)c2)CC1 (centres undefined)	8.7	22.9	-0.7	28.8	50.1*	44.1
SMILES	CF NFkB block	TROY NFkB inh	KKLEB tox	HIF-2a inh	Peg3 promoter	TWEAK Fn14 block
Cc1cccc(Cn2nc(C(C)(C)C)cc2C(=O)Nc2ccc(F)cc2)c1	22.7	57.5*	-10.2	-28.9	32.9	25.5
O=C(Cn1cnc2scc(-c3ccc(F)cc3)c2c1=O)NCC(c1ccco1)N1CCCC1 (centres undefined)	-32.8	7.5	4.2	9.2	-13.8	0.1
O=C1NCCN1CCNS(=O)(=O)c1ccc(F)cc1	-7.5	64.9*	11.2	21.4	9.5	53.0*
O=C(CN1C(=O)NC2(CCCC2)C1=O)OCCOc1ccc(Br)cc1	13.5	30.7	-1.5	-6.2	6.7	15.6
Oc1c(N=Nc2nn[nH]n2)ccc2ccccc12	14.5	24.4	-7.5	-45.0	-28.4	52.1*
CCN(CC(=O)NCc1ccc(Cl)cc1)C(=O)c1cc2ccccc2o1	-2.8	-26.8	-1.0	6.0	9.2	-17.9
O=C(CCC(=O)N1CCOc2ccc(Cl)cc21)NCCCN1CCC(Cc2ccccc2)CC1	34.6	-3.0	-21.0	-10.6	74.7*	-9.8
CCOC(=O)C1=C[C@@H](C2CCCCC2)N(S(=O)(=O)c2ccc([N+](=O)[O-])cc2)[C@H]1c1ccccc1	13.0	-9.2	-12.3	0.2	11.8	74.7*
O=C(CSc1ncnc2c1sc1ccccc12)Nc1ccc(Br)cc1	42.6	-7.9	-57.3*	9.6	-6.8	-51.3
COCCN(C(=O)COC(=O)/C=C/c1ccc2c(c1)OCO2)c1c(N)n(Cc2ccccc2)c(=O)[nH]c1=O	-6.8	5.0	4.2	4.0	5.8	-12.9
Cc1cc(C(F)(F)F)c(C#N)c(SCC(=O)Nc2nc3ccccc3s2)n1	-6.4	84.8*	-40.0	-34.8	-76.9	88.8*
CCCS(=O)(=O)NC(=O)C1(C)CCN(C(=O)Cc2ccc(OC)cc2)C1 (centres undefined)	3.9	10.8	6.5	7.4	2.6	1.6
O=C(Nc1ccc(N2CCN(C(=O)c3ccco3)CC2)c(Cl)c1)c1cccs1	-15.4	34.7	-1.4	-69.0	-1.8	108.0*
O=C(CN1C(=O)/C(=C/c2ccc(C(F)(F)F)cc2)Sc2ccccc21)NCCCN1CCOCC1	19.8	-5.3	-8.7	-17.7	6.7	-14.0
COc1ccc(-c2nc(NC(=O)c3ccc(OCC(=O)N4CCOCC4)c(OC)c3)sc2C)cc1	-30.7	26.7	5.1	8.0	65.9*	57.8*
CC(=O)N1CCC(C(=O)Nc2ccccc2)(N(Cc2ccccc2)C(=O)c2cccnc2)CC1	-11.6	50.5*	5.1	-103.1	-131.5	6.3
Cc1nc2c(-c3ccc(Cl)cc3)cnn2c(N)c1-c1ccc(F)cc1	8.2	79.6*	-23.8	10.0	44.4	94.5*
O=C(Nc1ccccc1)c1cc([N+](=O)[O-])ccc1Cl	-20.3	-4.6	-8.4	8.1	-1.1	7.4
Oc1ccc(Cl)cc1Nc1nc(NCC2CCCO2)c2ccccc2n1 (centres undefined)	-40.0	51.2*	-14.1	-24.6	6.9	71.8*
Cc1cc(C)cc(C(=O)N2CCC3(CC2)NCCc2[nH]cnc23)c1	10.4	9.0	1.7	6.7	7.7	-7.9
COc1ccc(N2CCN(C(=O)C(=O)c3cn(CC(=O)N4CCCC4)c4ccccc34)CC2)cc1	-13.3	-8.9	3.4	-0.7	-2.9	14.2
O=C(NCCC1=CCCCC1)c1[nH]c(C(F)(F)F)nc1-c1ccccc1	27.4	30.9	-13.6	15.5	38.4	11.5
